USP17 inh – human USP17-like deubiquitinase inhibition; purified USP17, Ub-rhodamine cleavage fluorescence, 3 h; inhibition, % at 50 µM; actives 6.5% (n = 47,000); AID 1645855
Target sequence (A8MUK1 whole entry, looked up): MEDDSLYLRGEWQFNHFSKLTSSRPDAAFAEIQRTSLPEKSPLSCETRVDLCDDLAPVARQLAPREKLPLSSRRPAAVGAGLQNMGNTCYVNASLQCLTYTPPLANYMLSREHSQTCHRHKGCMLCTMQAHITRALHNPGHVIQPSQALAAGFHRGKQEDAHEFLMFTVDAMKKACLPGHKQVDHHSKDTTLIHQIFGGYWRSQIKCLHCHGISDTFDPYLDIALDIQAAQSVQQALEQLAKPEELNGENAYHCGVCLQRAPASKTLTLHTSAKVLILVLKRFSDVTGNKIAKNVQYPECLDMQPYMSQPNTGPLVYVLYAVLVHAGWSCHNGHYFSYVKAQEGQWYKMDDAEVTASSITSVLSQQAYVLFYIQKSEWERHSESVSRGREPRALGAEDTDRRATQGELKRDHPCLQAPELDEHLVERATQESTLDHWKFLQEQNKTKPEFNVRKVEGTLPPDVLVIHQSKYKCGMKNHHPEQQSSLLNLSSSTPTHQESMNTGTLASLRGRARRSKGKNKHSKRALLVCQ
USP28 block – inhibitors of human USP28 deubiquitinase. purified USP28, Ub-rhodamine cleavage fluorescence, 30 min. inhibition, % at 25 µM. actives 3% (n = 47,000). AID 1645857
USP30 inh – blocks human USP30 ubiquitin-rhodamine cleavage. Q70CQ3. purified USP30, Ub-rhodamine cleavage fluorescence. inhibition, % at 25 µM. actives 5.3% (n = 47,000)
An asterisk follows results filed as active; / = not tested or not shown. The list is not random: actives were taken first. Their share in the collection is about 11%. No stated cut-off is given here; in the data, active means inhibition above about 30%; inactive means the rest.

SMILES | USP17 inh | USP28 block | USP30 inh
COc1cccc(NC(=O)C2=CCN(Cc3ccccc3F)CC2)c1 | -24 | 0 | -19
COc1ccc(CCNC(=O)c2cc3c(s2)-c2ccccc2OC3)cc1 | 37* | / | /
CCC(=O)N1CCN(c2nc3c(s2)CC(C(=O)NC2CCCC2)CC3)CC1 (centres undefined) | -6 | -4 | 5
O=C(CC1CCCC1)Nc1cc(F)c2nc(N3CCOCC3)ccc2c1 | 21 | 5 | -35
CCc1ccccc1NC(=O)N1CCC2(CC1)Nc1ccccc1-n1cccc12 | 45* | 11 | 3
CCn1nc(C(=O)N2[C@@H](CNC(C)=O)C[C@]3(C)[C@H]2CCCC[C@]3(C)O)cc1C | 3 | 0 | 13
COc1ccc(NC(=O)C(=O)NCCN2CCN(C(=O)c3c(F)cccc3F)CC2)cc1 | 6 | 12 | 33*
COC(=O)c1cc2sccc2n1CC(=O)Nc1cccc(SC)c1 | 28 | 17 | 36*
COc1ccc(CCn2cnc3c4ccccc4n(C)c3c2=O)cc1OC | 3 | 67* | 10
CCc1ccc(C(C)NC(=O)C2CCN(c3ccc4nncn4n3)CC2)cc1 (centres undefined) | 7 | 54* | 9
Cc1ccc(CNC(=O)Cn2c(=O)n(-c3ccccc3)c3ncccc32)cc1 | 51* | 4 | -7
COc1ccc(S(=O)(=O)NCCn2c(C)cc3ccccc32)cc1 | 1 | -29 | -178
Cc1c(Cl)cccc1NC(=O)c1cc(C(F)(F)F)n(C)n1 | 0 | -3 | -13
COc1ccc([C@H]2C[C@@H](O)[C@@H](O)[C@@H]2NC(=O)c2ccccc2C)cc1 | 19 | 6 | 19
c1ccc(CNc2ccc(-c3nc(-c4ccccc4)no3)nn2)cc1 | 10 | -10 | -21
COc1ccc(NC(=O)CSc2nc3ccccc3c3nc(C)nn23)cc1 | 17 | 12 | 14
O=C(Nc1cccc(Oc2ccccc2)c1)c1c(F)cccc1F | -4 | 36* | -23
CC(C)(NC(=O)c1ccc([N+](=O)[O-])cc1)c1nc2ccccc2[nH]1 | -13 | 4 | 21
COc1ccc(OCC(=O)Nc2cc(C)c(O)c(-c3nc4ccccc4o3)c2)cc1 | -3 | 3 | 15
O=c1c2nnn(-c3ccccc3)c2ncn1Cc1cccc(F)c1 | 0 | -20 | -45
COC(=O)c1ccc2c(c1)C(=O)c1ccccc1CO2 | 26 | 32* | 24
O=c1[nH]c2cc(Cl)ccc2c(O)c1Cc1ccccc1 | -9 | 0 | -1
Cc1cc(C)n(CC2CCCN2Cc2nc(C3CC3)no2)n1 (centres undefined) | -30 | -39 | -154
CN(C)c1cccc(-c2nnc(SCC(=O)Nc3ccc(F)cc3)n2-c2ccccc2)c1 | 14 | -8 | -15
COc1ccc(-c2nnn(CC(=O)N(c3ccc4c(c3)OCCO4)C(C(=O)NC(C)(C)C)c3ccc(F)cc3)n2)cc1 (centres undefined) | -6 | -11 | -12

Assay outcomes: PubChem, Buhrlage Lab, Dana-Farber Cancer Institute and Novartis Institutes for BioMedical Research (Cambridge, Mass)
